PLK1 PBD inh – PLK1 (human) polo-box domain binding inhibition | P53350 | Plk1 PBD binding of FITC phosphopeptide, fluorescence polarization | Potency, µM, without a hit: max response, negative = inhibition, usual class: inhibitors | 2.8% of 360,000 active | AID 720504; further: potency means the concentration at half of the fitted maximal effect; series mostly up to about 57 µM; on the % scale 0 is the no-effect control and ±100 the full control effect; nearly all actives have a fitted effect of over 65% in size
JMJD2A Tudor inh – JMJD2A Tudor domain (human) inhibition; AlphaScreen JMJD2A-Tudor / H3K4me3 peptide binding; Potency, µM (series often up to 114 µM), for inactives: top-dose activity change, negative = inhibition, actives largely listed as inhibitors; 4.4% of 390,000 active; AID 504339; further: potency means the concentration at half of the fitted maximal effect; on the % scale 0 is the no-effect control and ±100 the full control effect; nearly all actives have a fitted effect of over 50% in size
G9a block – blocks human histone lysine methyltransferase G9a. G9a H3K9 monomethylation, AlphaScreen, 2 h. Potency, µM (top dose mostly 102 µM), inactives show at the top dose activity, negative = inhibition, hits mostly inhibitors. Q96KQ7. 8.8% of 350,000 active. AID 504332; further: potency means the concentration at half of the fitted maximal effect; on the % scale 0 is the no-effect control and ±100 the full control effect; nearly all actives have a fitted effect of over 75% in size
Target sequence (Q96KQ7 913-1193 limits assumed): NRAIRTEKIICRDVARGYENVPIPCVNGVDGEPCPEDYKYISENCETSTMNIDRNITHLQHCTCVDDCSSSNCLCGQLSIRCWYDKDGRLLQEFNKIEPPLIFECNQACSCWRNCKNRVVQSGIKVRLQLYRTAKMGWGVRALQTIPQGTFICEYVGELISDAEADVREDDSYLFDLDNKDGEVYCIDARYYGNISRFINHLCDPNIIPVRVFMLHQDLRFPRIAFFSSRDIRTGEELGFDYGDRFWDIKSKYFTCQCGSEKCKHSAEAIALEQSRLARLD
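Enzyme 20 nM + cpd, 15 min RT; add b-H3K9 pep 500 nM / SAM 20 uM; 2 h RT; anti-H3K9me1 Ab 0.5 ug/mL + SA donor / anti-rabbit acceptor beads 20 ug/mL each, 10 min; AlphaScreen read.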
BAZ2B inh – BAZ2B (human) inhibition | Potency, µM (highest dose often 114 µM), for inactives: at the top dose activity change, negative = inhibition, most hits filed as inhibitors | Q9UIF8 | AlphaScreen BAZ2B-H3K14Ac peptide displacement | 4.4% of 360,000 active; further: potency means the concentration at half of the fitted maximal effect; on the % scale 0 is the no-effect control and ±100 the full control effect; nearly all actives have a fitted effect of over 60% in size
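AlphaScreen displacement of biotin-H3(5-23)K14Ac peptide (50 nM final) from BAZ2B (50 nM final) in PBS pH 7.4, 0.01% Tween-20; complex preformed 30 min RT, then compounds (top 110 uM) 30 min RT, beads 20 min dark.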
HP1b binding inh – HP1-beta chromodomain-methylated histone interaction inhibition | P83916 | AlphaScreen HP1-beta / biotin-H3K9me3 peptide binding | Potency, µM (top dose mostly 114 µM), for the others: at the top dose activity change, negative = inhibition, actives largely listed as inhibitors | 0.56% of 390,000 active | AID 540317; further: potency means the concentration at half of the fitted maximal effect; nearly all actives have a fitted effect of over 70% in size
Target sequence (P83916 whole entry, looked up): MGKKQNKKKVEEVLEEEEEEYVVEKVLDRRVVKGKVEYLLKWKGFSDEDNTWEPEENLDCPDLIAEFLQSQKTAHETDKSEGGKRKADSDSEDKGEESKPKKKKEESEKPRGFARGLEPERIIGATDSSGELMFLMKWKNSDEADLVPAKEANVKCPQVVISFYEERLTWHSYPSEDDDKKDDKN
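AlphaScreen: HP1-beta (50 nM) preformed 30 min with biotin-H3(1-18)K9me3 peptide (50 nM) in PBS pH 7.4, 0.01% Tween-20. Compound added for 30 min at RT, then streptavidin donor/nickel chelate acceptor beads (10 ug/mL) for 30 min.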
PI5P4K alpha inh – blocks human PI5P4K alpha kinase activity. P48426. PI5P4Kalpha enzyme, ADP-Glo luminescence, 60 min; active compounds read low. max response, %. 1.2% of 330,000 active. AID 652105; active means max response of -50% or lower; inconclusive means between -30% and -50%; inactive means -30% or higher; further: value at the top dose of about 77 µM; on the % scale 0 is the no-effect control and ±100 the full control effect
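Human PI5P4Kalpha with substrate in 0.038 M HEPES pH 7.4, 0.28 mM EGTA, 0.1% CHAPS, 5% DMSO; reaction started with 5 microM ATP (final), 60 min at room temperature. ADP formed read by ADP-Glo luminescence.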
* = called active by the depositor; u = inconclusive; x = no result shown; ! = a repeat was not active; [ ] = remark or other dose. The list is not random: actives were taken first. Their share in the collection is about 12%. Unless noted, the call rests on the fitted dose curve; in most records, active means well fitted curve in the direction sought with a large enough effect; inconclusive means small, poorly fitted or top-dose-only effect, or another doubt; inactive means no such curve, though single readings can be large; an effect the other way counts as inactive or inconclusive.

SMILES	PLK1 PBD inh	JMJD2A Tudor inh	G9a block	BAZ2B inh	HP1b binding inh	PI5P4K alpha inh
CC1(C)CC(=O)c2sc(NC(=O)c3ccccc3)nc2C1	x	x	x	3%	x	x
COc1ccc(OC)c(S(=O)(=O)NCC(c2ccco2)N2CCc3ccccc32)c1 (centres undefined)	-2%	u	50µM*	u	-34%	6
COc1ccc(C(=O)NCCNc2nc3c(C)cccc3cc2C#N)cc1	0%	13%	x	x	43%	-9
C[C@@H]1CN([C@H](C)CO)C(=O)c2cc(Br)cnc2O[C@H]1CN(C)Cc1cccnc1	-15%	x	x	x	x	1
COc1cc(NCCCCCCN)c2ncccc2c1OC	u	56µM*	x	x	u	u
O=C1Nc2ccccc2/C1=N/N=C/c1cccc(O)c1	3%	u	x	-15%	-29%	-12
Cc1ccc2nc(-c3ccc(NC(=O)COC(=O)c4cncc(Br)c4)cc3)sc2c1	-17%	-5%	25µM*	-5%	12%	2
Cc1cccc(N=C2NC(=O)/C(=C/c3cccs3)S2)c1	-19%	-30%	2%[59 µM]	-4%	-2%	-15
O=C(/C=C/c1ccccc1)CCN1CCCCC1	6.7µM*	-13%	x	x	12%[57 µM]	0
NC(=O)C[C@@H]1N[C@]2(C(=O)Nc3ccccc32)[C@@H]2C(=O)N(C3CCCCC3)C(=O)[C@H]12	-10%	-2%	-32%	-2%	7%	-2
Cc1cc(=O)n(Cc2ccco2)c(=S)[nH]1	-14%	x	x	x	x	1
O=S(=O)(O)c1ccc(NN=Cc2ccccc2O)cc1	-9%	100µM*	x	x	1%[57 µM]	-13
COc1ccccc1CN1C(=O)c2ccccc2C1C(=O)NC1CCC(C)CC1 (centres undefined)	19µM*	u	21%	-19%	-3%	-16
COc1ccc(CC(=O)NNC(=S)NC(=O)c2cccnc2)cc1	u	20µM*	x	11%	15%	-11
CC(=O)c1cccc(NC(=S)NCc2ccco2)c1	-15%	-17%	-5%	-31%	12%	-3
O=C(NNS(=O)(=O)c1ccc2ccccc2c1)c1cc(-c2ccccn2)nc2ccccc12	u	-33%	79µM*	9%	-10%	-4
O=C1CC(C(F)(F)C(F)(F)C(F)(F)C(F)F)=Nc2ccccc2N1	-5%	7%	12%	6%	13%	x
Cc1cc(C)n2nc(CC(=O)NNC(=O)COc3ccccc3)nc2n1	-10%	-3%	25µM*	-9%	35%	4
O=C(NCCCN1CCCC1=O)c1ccc2c(c1)NC(=O)c1ccccc1S2	-9%	-12%	-4%	2%	44%	-4
O=C1CC(N2CCCc3ccccc32)C(=O)N1c1ccccc1 (centres undefined)	-2%	4%	40µM*	3%	47%	x
COc1ccc(CCNC(=O)c2cc3c(=O)n4cccc(C)c4nc3n2C)cc1	x	-28%	3%[59 µM]	-3%	14%	x
CCOc1cc(C(=S)N2CCCCC2)ccc1OS(=O)(=O)c1ccc(Cl)cc1	-9%	-17%	-14%	-2%	14%	x
Fc1ccc(C2=NNC(=NCc3ccccc3)SC2)cc1F	27µM*	u	u	u	-2%	-28
Cc1ccc(Oc2ccc(C(=O)NCc3ccncc3)cc2)cc1	-6%	-31%	1%	-17%	27%	-6
CCCOc1ccc(-c2nc(SCc3ccccc3)[nH]c(=O)c2C#N)cc1OC	27µM*	u	u	-3%	21%[57 µM]	-26
Cc1cc(OCC(=O)Nc2sc3c(c2C#N)CC(C)(C)NC3(C)C)c(C(C)C)cc1Cl	-1%	-5%	39%	-26%	28%	2
Cc1nc2sc3c(c2c(=O)n1NC(=O)CCBr)CCCC3	-21%	-11%	50µM*	-18%	40%	-2
Fc1ccccc1N1CCN(C(c2ccccn2)c2nnnn2C2CCCCC2)CC1 (centres undefined)	-2%	-28%	14µM*	79µM*	16%	x
COC(=O)C1=C(O)/C(=C\c2cc(C)n(-c3ccccc3F)c2C)N=C1C	-22%	-12%	u	56µM*	12%	1

High-throughput results (PubChem BioAssay)
